# Reference: PubChem BioAssay (EPA / NIEHS)
# Inconclusive results are not listed. The source made the active and inactive calls. How the source made its calls: active means hit-call score of the fitted dose curve at least 0.9, where 1 is the maximum; inconclusive means response in the unintended direction; inactive means score below 0.9.
# Experiments:
# [1] = ACEA_ER_AUC_viability: ACEA Biosciences xCELLigence Real-Time Cell Analysis on Estrogen Receptor Agonism for Viability (AID 2283782);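 further: continuous compound exposure with impedance area under curve over 80 h; hit means loss of impedance signal meaning reduced cell growth or viability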
# Procedure, shortened: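 T47D cells preconditioned in phenol red-free RPMI with charcoal-stripped FBS, then dosed with 8-point 1:4 series from 100 uM (up to 0.5% DMSO). Impedance monitored up to ~80 h; area-under-curve loss versus DMSO taken as viability.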
# AR (gene 367) = AR (gene 367) (UniProt P10275); experiment: ACEA_AR_antagonist_80hr: ACEA Biosciences xCELLigence Real-Time Cell Analysis on Androgen Receptor Antagonism for Proliferation (AID 2283787);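 further: 22Rv1 human prostate cancer cells with growth followed by electrical impedance; hits lower the impedance growth signal relative to DMSO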
# Sequence of AR (gene 367) (P10275 whole entry, looked up): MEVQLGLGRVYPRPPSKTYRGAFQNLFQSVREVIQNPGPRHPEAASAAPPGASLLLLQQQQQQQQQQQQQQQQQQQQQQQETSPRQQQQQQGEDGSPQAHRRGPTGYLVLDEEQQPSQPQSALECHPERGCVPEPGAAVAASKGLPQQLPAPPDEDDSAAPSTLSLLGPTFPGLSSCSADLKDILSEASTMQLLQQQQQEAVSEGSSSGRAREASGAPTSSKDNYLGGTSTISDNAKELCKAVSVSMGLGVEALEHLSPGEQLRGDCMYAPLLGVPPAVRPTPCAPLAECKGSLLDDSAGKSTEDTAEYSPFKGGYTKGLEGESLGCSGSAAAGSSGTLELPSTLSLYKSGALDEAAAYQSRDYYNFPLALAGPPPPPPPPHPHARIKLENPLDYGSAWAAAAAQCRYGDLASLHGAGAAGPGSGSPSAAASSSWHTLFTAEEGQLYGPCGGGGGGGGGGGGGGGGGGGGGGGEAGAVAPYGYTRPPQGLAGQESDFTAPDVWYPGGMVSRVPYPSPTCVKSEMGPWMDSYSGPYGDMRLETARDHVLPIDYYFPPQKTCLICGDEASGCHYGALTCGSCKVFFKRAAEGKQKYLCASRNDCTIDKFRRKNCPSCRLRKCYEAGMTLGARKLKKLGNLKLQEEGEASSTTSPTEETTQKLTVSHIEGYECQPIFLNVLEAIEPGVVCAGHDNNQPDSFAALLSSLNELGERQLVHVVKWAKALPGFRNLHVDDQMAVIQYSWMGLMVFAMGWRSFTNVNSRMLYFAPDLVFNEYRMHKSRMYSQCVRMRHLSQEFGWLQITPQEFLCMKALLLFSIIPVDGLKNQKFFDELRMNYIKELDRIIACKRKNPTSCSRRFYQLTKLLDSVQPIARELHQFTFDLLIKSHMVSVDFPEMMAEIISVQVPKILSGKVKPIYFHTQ
# Procedure, shortened: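 22Rv1 cells in assay medium, growth tracked by electrical impedance; compounds eight-point 1:4 dilutions from 100 uM final, duplicate plates. Endpoint at 80 h; loss of signal versus DMSO.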
smiles,measurement,setting,value
O=C1c2ccccc2C(=O)N1SC1CCCCC1,AC50,[1],50 µM (active)
c1ccc2[nH]ccc2c1,outcome,[1],inactive
same,outcome,AR (gene 367),inactive
CCCCNC(=O)NS(=O)(=O)c1ccc(C)cc1,outcome,[1],inactive
COc1ccc(O)cc1,outcome,[1],inactive
same,outcome,AR (gene 367),inactive
CCCCN,AC50,[1],45.1 µM (active)
CO[Si](CCCn1c(=O)n(CCC[Si](OC)(OC)OC)c(=O)n(CCC[Si](OC)(OC)OC)c1=O)(OC)OC,AC50,[1],21.7 µM (active)
